Here are results for 15 molecules from ChEMBL document CHEMBL1961873, “Compounds: GSK PKIS; Assays: Nanosyn kinase panel” (2012).

Each structure is given as a SMILES string.

For this experiment, the target named is Tyrosine-protein kinase receptor UFO (Homo sapiens) (UniProt P30530). The note with it: at 1 µM.
Chain of Tyrosine-protein kinase receptor UFO (Homo sapiens) (P30530 whole entry): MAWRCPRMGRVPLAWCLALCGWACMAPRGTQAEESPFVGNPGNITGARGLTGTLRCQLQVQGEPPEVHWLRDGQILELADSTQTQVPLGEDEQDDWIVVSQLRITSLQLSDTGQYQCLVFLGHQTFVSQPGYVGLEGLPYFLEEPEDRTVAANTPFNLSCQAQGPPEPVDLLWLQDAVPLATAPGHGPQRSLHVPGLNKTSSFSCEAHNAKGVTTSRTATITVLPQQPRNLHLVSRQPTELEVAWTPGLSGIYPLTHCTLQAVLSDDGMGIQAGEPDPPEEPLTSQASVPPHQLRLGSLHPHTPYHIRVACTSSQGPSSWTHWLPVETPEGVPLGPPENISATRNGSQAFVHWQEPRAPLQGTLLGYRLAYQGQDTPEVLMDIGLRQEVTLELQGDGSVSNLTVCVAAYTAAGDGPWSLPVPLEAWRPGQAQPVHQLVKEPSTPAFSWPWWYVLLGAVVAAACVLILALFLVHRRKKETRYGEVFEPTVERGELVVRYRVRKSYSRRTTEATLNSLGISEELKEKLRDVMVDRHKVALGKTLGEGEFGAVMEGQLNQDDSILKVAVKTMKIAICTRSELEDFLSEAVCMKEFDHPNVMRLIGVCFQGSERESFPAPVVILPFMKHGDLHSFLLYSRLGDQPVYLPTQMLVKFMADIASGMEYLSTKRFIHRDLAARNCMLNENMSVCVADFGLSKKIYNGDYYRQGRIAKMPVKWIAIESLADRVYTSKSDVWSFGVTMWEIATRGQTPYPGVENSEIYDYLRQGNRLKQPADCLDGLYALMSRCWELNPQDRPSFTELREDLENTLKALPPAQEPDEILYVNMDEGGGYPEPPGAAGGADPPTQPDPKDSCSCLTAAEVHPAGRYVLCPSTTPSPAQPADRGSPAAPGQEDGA
Regarding `COc1ccc(-c2oc3ncnc(N)c3c2-c2ccc(NC(=O)Nc3cc(C(F)(F)F)ccc3F)cc2)cc1`, the inhibition worked out at 82.1%.
The result for `Fc1cccc(COc2ccc(Nc3ncnc4sc(-c5ccco5)cc34)cc2Cl)c1` reads -6.25%; that for `COc1cc(N2CCN(C(C)C)CC2)ccc1Nc1nc(Nc2ccc(F)cc2C(N)=O)c2cc[nH]c2n1`, 42.4%.
The figure for `CN(C)CCOc1ccc(-c2nc(-c3ccncc3)c(-c3ccc4c(c3)CC/C4=N\O)[nH]2)cc1` is -4.92%; for `NC(=O)c1sc(-n2cnc3ccc(C(F)(F)F)cc32)cc1OCc1ccccc1Br` it is -3.8%; for `Nc1nc(-c2cccc(Cl)c2)c(-c2ccc3ncccc3n2)s1` it is -8.66%.
Turning to `CCCN1CCC(c2ccc(Nc3nc(Nc4cc(F)ccc4C(N)=O)c4cc[nH]c4n3)c(OC)c2)CC1`, the inhibition came out at 66%.
The result for `CCn1cc(-c2ccnc3[nH]ccc23)c(-c2cccc(NC(=O)Nc3ccc(OCc4ccccc4)cc3)c2)n1` reads 0.9%.
As to `NS(=O)(=O)c1ccc(Nc2ncc(-c3ccccc3)o2)cc1`, the inhibition is -3.58%.
The figure for `CCCN(CCS(C)(=O)=O)Cc1ccc(-c2ccc3ncnc(Nc4ccc(OCc5cccc(F)c5)c(Cl)c4)c3c2)o1` is -0.23%.
The result for `CCN(CC)S(=O)(=O)c1ccc(OC)c(Nc2ncc(-c3ccccc3)o2)c1` reads -0.53%; that for `CS(=O)(=O)CCNCc1coc(-c2ccc3ncnc(Nc4ccc(OCc5ccccc5)cc4)c3c2)c1`, 0.06%; that for `N#Cc1c(NC(=O)CN2CCOCC2)sc2c1CCCC2`, -0.41%.
The figure for `COc1cccc(-n2ncc3c(N/N=C/c4ccc(F)cc4)ncnc32)c1` is -3.79%; for `O=C(O[C@H]1CN[C@H](C#Cc2cc3ncnc(Nc4ccc(Cc5ccccc5)cc4)c3s2)C1)N1CCOCC1` it is -7.04%.
